According to PubChem BioAssay (NCATS):
“And” between values parts separate entries of the source, which are not always exact repeats. Equal values may be shown once. Records with an inconclusive call do not appear. Some structures have more than one record in an assay (separate samples or runs), and their calls can disagree. The source made the active and inactive calls. Calls come from the whole dose curve; as a rule, active = well fitted curve in the direction sought with a large enough effect; inconclusive = small, poorly fitted or top-dose-only effect, or another doubt; inactive = no such curve, though single readings can be large; an effect the other way counts as inactive or inconclusive.

What was measured:
[1] = qHTS assay for measurement of the activity of small molecule inhibitors on Zika virus induced Caspase-3 activity in human astrocytoma cells (AID 1224859); note: potency is the fitted concentration of half-maximal effect
Method in brief: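 Percent inhibition of virus-induced caspase-3/7 signal is calculated against uninfected and ZIKV-infected control cells. Cells are SNB-19, infected at 2 FFU/cell for 6 h after 1 h compound exposure.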

[2] = qHTS Screen of the MIPE 4.0 Collection Against Ewings Sarcoma (RDES) (AID 1259252); note: nearly all actives have a fitted effect of over 35% in size; note: potency is the fitted concentration of half-maximal effect
Method in brief: (§1)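 Compound titrations go onto adherent log-phase cells 4 h after seeding, incubate 48 h at 37C, then CellTiter-Glo luminescence reports viability relative to DMSO and cell-free controls.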

[3] = qHTS Screen of the MIPE 4.0 Collection Against Ewings Sarcoma (TC71) (AID 1259253); note: nearly all actives have a fitted effect of over 40% in size; note: potency is the fitted concentration of half-maximal effect
Method in brief: as §1

[4] = qHTS Screen of the MIPE 4.0 Collection Against Ewings Sarcoma (EW8) (AID 1259255); note: nearly all actives have a fitted effect of over 35% in size; note: potency is the fitted concentration of half-maximal effect
Method in brief: as §1

[5] = qHTS Screen of the MIPE 4.0 Collection Against Ewings Sarcoma (TC32) (AID 1259256); note: nearly all actives have a fitted effect of over 45% in size; note: potency is the fitted concentration of half-maximal effect
Method in brief: as §1

[6] = qHTS assay to identify small molecule inhibitors of chordoma cells - UCH-1 (AID 1259355); note: nearly all actives have a fitted effect of over 55% in size
Method in brief: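 A 48hr growth-inhibition format: each drug tested at 15 concentrations together with added auranofin, camptothecin, doxorubicin, rubitecan and topotecan, with cell viability quantified as CellTiter-Glo luminescence.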

[7] = qHTS assay to identify small molecule inhibitors of chordoma cells - UCH-2 (AID 1259356); note: series mostly up to about 46 µM
[8] = Identifying Small Molecule Inhibitors of Pancreatic Cancer Stem Cells (SN12C, Adherent) (AID 1259358);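 note: cell survival measured after 48 h of compound exposure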
Method in brief: (§2)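 Viability is scored by CellTiter-Glo luminescence 48 h after dosing, expressed as percent activity against vehicle and no-cell references. Spheroid formats rely on cells cultured 14 days in stem cell media beforehand.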

[9] = Identifying Small Molecule Inhibitors of Pancreatic Cancer Stem Cells (Panc1, Spheroid) (AID 1259359);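 note: compound exposure lasted 48 h before reading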
Method in brief: as §2

Measured: Potency

CNC(=O)c1ccc(C)c(-n2c(C)cc(OCc3ccc(F)cc3F)c(Br)c2=O)c1
inactive: [1]

CC(=O)Oc1ccccc1C(=O)O
inactive: [1] | [6] | [7]
active: [2] 8.33 µM | [3] 18.7 µM | [4] 20.9 µM | [5] 11.8 µM

Cc1[nH]c(=O)c(C#N)cc1-c1ccc2nccn2c1
inactive and 4.69 µM (active): [1]
not listed: [8] | [9]
inactive: all other assays above

CC(C[N+](C)(C)C)OC(N)=O (stereo not drawn)
not listed: [8] | [9]
inactive: all other assays above

COCC(=O)NCC=Cc1ccc2ncnc(Nc3ccc(Oc4ccc(C)nc4)c(C)c3)c2c1
inactive: [1]
active: [2] 20.9 µM | [3] 23.5 µM

CC1(C)CNc2cc(NC(=O)c3cccnc3NCc3ccncc3)ccc21
active: [2] 1.05 µM | [3] 2.35 µM | [4] 23.5 µM | [5] 5.26 µM
inactive: [1]

CCCCNc1cc(C(=O)O)cc(S(N)(=O)=O)c1Oc1ccccc1
not listed: [8] | [9]
inactive: all other assays above

CC(C)NCC(O)COc1ccc(COCCOC(C)C)cc1 (stereo not drawn)
not listed: [8] | [9]
inactive: all other assays above

CCOC(=O)C1=C[C@]2(CC)CCCN3CCc4c(n1c1ccccc41)[C@@H]32
inactive: [1] | [6] | [7]
active: [2] 23.5 µM | [3] 20.9 µM | [4] 18.7 µM | [5] 18.7 µM

CCc1ccc(CCOc2ccc(CC3SC(=O)NC3=O)cc2)nc1 (stereo not drawn)
active: [2] 0.0148 µM | [3] 0.296 µM
not listed: [9]
inactive: all other assays above

c1ccc([C@H]2CN3CCSC3=N2)cc1
not listed: [8] | [9]
inactive: all other assays above

Cc1cc2c(C(C)C)c(O)c(O)c(C=O)c2c(O)c1-c1c(C)cc2c(C(C)C)c(O)c(O)c(C=O)c2c1O
inactive: [1] | [6] | [7]
active: [2] 10.5 µM | [3] 13.2 µM | [4] 11.8 µM | [5] 18.7 µM

CCOC(=O)N1CCC(=C2c3ccc(Cl)cc3CCc3cccnc32)CC1
active: [2] 26.4 µM | [3] 26.4 µM | [4] 26.4 µM | [5] 23.5 µM
inactive: [1] | [6] | [7]

Cn1cnc([N+](=O)[O-])c1Sc1ncnc2nc[nH]c12
inactive: [1] | [6] | [7]
active: [2] 2.64 µM | [3] 1.18 µM | [4] 4.69 µM | [5] 3.32 µM

Oc1ccc(C2CNCCc3c2cc(O)c(O)c3Cl)cc1 (stereo not drawn)
not listed: [8] | [9]
inactive: all other assays above

Cc1cn[nH]c1
active: [2] 0.0074 µM | [3] 0.0469 µM | [4] 0.059 µM
inactive: [1] | [5] | [6] | [7]

Cc1ccccc1C(OCCN(C)C)c1ccccc1 (stereo not drawn)
not listed: [8] | [9]
inactive: all other assays above

CS(=O)(=O)c1ccc(C(=O)Nc2ccc(Cl)c(-c3ccccn3)c2)c(Cl)c1
inactive: [1] | [2] | [3] | [4] | [5]

CCN(CC)CCCC(C)Nc1ccnc2cc(Cl)ccc12 (stereo not drawn)
not listed: [8] | [9]
inactive: all other assays above

Cc1c(CN2CCN(C(=O)C(C)C)CC2)sc2c(N3CCOCC3)nc(-c3cnc(N)nc3)nc12
inactive: [1]
active: [2] 0.0833 µM | [3] 0.148 µM | [4] 0.105 µM | [5] 0.0662 µM

CC[C@H](Nc1ncnc2nc[nH]c12)c1nc2cccc(F)c2c(=O)n1-c1ccccc1
active: [2] 2.35 µM | [3] 2.96 µM | [4] 2.64 µM | [5] 2.96 µM
inactive: [1]

NC(N)=NC(=O)c1nc(Cl)c(N)nc1N
not listed: [8] | [9]
inactive: all other assays above

CCC(C)(C)C(=O)O[C@H]1C[C@@H](C)C=C2C=C[C@H](C)[C@H](CC[C@@H]3C[C@@H](O)CC(=O)O3)[C@H]21
active: [2] 23.5 µM | [3] 11.8 µM | [4] 18.7 µM | [5] 3.72 µM
inactive: [1] | [6] | [7] | [9]

COc1cc2c(cc1OC)CN(CCc1ccc(NC(=O)c3cccc4c(=O)c5cccc(OC)c5[nH]c34)cc1)CC2
inactive: [1]
active: [2] 10.5 µM | [3] 20.9 µM
